Test results: PubChem BioAssay AID2685 (National Center for Advancing Translational Sciences (NCATS), 2010)
About 2,100 (0.66%) of roughly 320,000 compounds were called active. Not shown: some 53% with an inconclusive outcome. The call rests on the fitted dose curve; in most records, active means well fitted inhibition curve with a large enough effect in the signal ratio, with a control signal flat (not every such curve was filed as active); inconclusive means small, poorly fitted or top-dose-only effect, or effect the other way, or a change in a side signal; inactive means flat fitted curve, though single readings scatter; the % refers to the signal ratio. This excerpt belongs to a sample that is enriched for actives.

Assay: qHTS Assay for Lipid Storage Modulators in Drosophila S3 Cells;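 on cell number change: cells counted by Cell Tracker Red CMTPX staining in the red channel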; on lipid storage change, negative = inhibition: on the % scale 0 is the no-effect control and ±100 the full control effect
Conditions: BODIPY lipid droplet fluorescence, 18-24 h, cells fed with added oleic acid; cell number change: measured here: cell count max response; series mostly up to 46.1 µM; lipid storage change, negative = inhibition: at the top concentration
Summary of the method: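 Laser-scanning cytometry quantifies lipid droplet accumulation (500–530 nm total intensity; droplet/cell object ratio) in oleic acid-fed (400 uM added) Drosophila S3 cells treated with a concentration series. 20 uM Triacsin C defined 100% inhibition.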
Potency means the concentration at half of the fitted maximal effect.

Structure (SMILES) | lipid storage change, negative = inhibition | cell number change [%] | Potency | outcome
COc1ccc(Cn2nc(C)cc2C)cc1OC | 29.5% (inactive) | – | – | –
Cc1cc(S(=O)(=O)NCc2ccccc2)ccc1OCC(=O)NCc1ccccn1 | – | 6.72 | 5.17 µM (active) | –
CCCCN1C[C@H](Cc2ccccc2)[C@@H](CC(=O)NCc2ccc(OC)cc2)C1=O | – | 2.91 | – | inactive
O=C(c1ccccc1)N1CCN(c2ccccc2F)CC1 | – | – | – | inactive
O=C(NNc1nc2c(F)cccc2s1)c1cc(=O)c2ccccc2o1 | -15% (inactive) | -1.04 | – | –
CC1CCC2(CC1)NC(=O)N(CC(=O)NC(=O)Nc1ccc3c(c1)OCCO3)C2=O (stereo not drawn) | 2.79% (inactive) | 17.3 | – | –
Cc1ccccc1OCC(=O)OCC(=O)N1CCCc2ccccc21 | – | – | – | inactive
O=C(Nc1ccccc1)c1cccnc1NCCc1ccccc1 | – | -3.52 | – | inactive
CC1CN(S(=O)(=O)c2cccc(-c3cn4cccnc4n3)c2)CC(C)O1 (stereo not drawn) | 13.1% (inactive) | -27.2 | – | –
C=CCc1ccc(OCCCCNC2CCCC2)c(OC)c1 | -10.2% [at 9.22 µM] (inactive) | -17.8 | – | –
O=C(OCCCc1cc2ccccc2c(=O)o1)c1ccc2c(c1)OCO2 | 0.96% (inactive) | -12 | – | –
N=C1/C(=C\c2ccc(-c3cccc(Cl)c3)o2)C(=O)N=C2SC=C(c3ccccc3)N12 | 4.02% (inactive) | -13.8 | – | –
CN(CC(=O)Nc1ccc(N2CCOCC2)cc1)CC(=O)Nc1ccc(N2CCOCC2)cc1 | 6.32% (inactive) | -8.37 | – | –
CN(C(=O)c1ccc(NC(=O)c2ccco2)cc1)c1ccccc1 | – | 5.45 | 8.2 µM (active) | –
NC(=O)c1c(NC(=O)c2ccc(F)cc2)sc2c1CCC2 | – | 5.61 | 4.61 µM (active) | –
CN(CC(=O)Nc1ccc(N2CCOCC2)cc1)C(=O)C12CC3CC(CC(C3)C1)C2 | -1.21% (inactive) | 0.396 | – | –
Cc1cc(C)nc(NC(C)(C)C(=O)O)n1 | -23.2% (inactive) | 0.119 | – | –
O=C(Nc1ccccc1-c1nc2ccccc2[nH]c1=O)c1cccs1 | – | 7.26 | 9.2 µM (active) | –
Cc1ccc(C(=O)C(OC(=O)CCC(=O)Nc2cccc(C)c2)c2ccccc2)cc1 (stereo not drawn) | -7.6% (inactive) | -1.69 | – | –
O=C(NCCOc1nc(N2CCOCC2)nc(N2CCOCC2)n1)Nc1ccccc1 | 6.9% (inactive) | -14.8 | – | –
COc1cc(NC(=O)C2CC(c3c(F)cccc3Cl)=NO2)cc(OC)c1OC (stereo not drawn) | – | -15.1 | 11.6 µM (active) | –
COc1ccc(CCNC(=O)C(=O)N2CCCCC2)cc1OC | -1.78% (inactive) | 6.42 | – | –
Cc1cn(Cc2ccccc2)c(=O)[nH]c1=O | -2.22% (inactive) | -5.94 | – | –

Structure (SMILES) | lipid storage change, negative = inhibition | cell number change [%] | Potency | outcome
COc1ccc(-c2nnnn2C)cc1S(=O)(=O)NCc1ccccc1 | 7.78% (inactive) | -12.1 | – | –
Cc1cc(C)n(CC(=O)NC2CCCc3c2cnn3-c2ccccc2F)n1 (stereo not drawn) | 1.73% (inactive) | -1.7 | – | –
CC(=O)Nc1ccc(SCCN2CC[C@@H](C(C)(C)C)CCC2=O)cc1 | – | -1.32 | – | inactive
O=C(Nc1nc2ccc([N+](=O)[O-])cc2s1)C1CCCO1 (stereo not drawn) | – | -16.8 | – | inactive
CCC(C)NC(=O)CSc1nc2ccccc2c(=O)n1CCCN1CCCCC1 (stereo not drawn) | 24.2% (inactive) | -2.07 | – | –
Cc1ccc(-c2ccc(S(=O)(=O)N3CCCC3)cc2)cc1 | 14.6% (inactive) | – | – | –
CCO[C@@H]1OC(C(=O)NCc2nc3ccccc3[nH]2)=C[C@H](C)[C@H]1CCCO | -29% (inactive) | -18.5 | – | –
Cc1ccc(CC(=O)N2CCN(c3ccc([N+](=O)[O-])cc3)CC2)cc1 | – | 10.2 | 7.31 µM (active) | –
Cc1c(/C=N/NC(=O)c2cc(Br)ccc2O)c(=O)n(C)c(=O)n1C | – | -6.52 | 5.8 µM (active) | –
O=C(NCc1ccc(Cl)cc1)c1cc([N+](=O)[O-])ccc1Cl | -6.86% (inactive) | 16.3 | – | –
COc1ccc(/C=C2\CCc3ccccc3C2=O)cc1O | – | -1.8 | – | inactive
COc1nc(OC)nc(N2CCC(C(=O)Nc3cccc4ccccc34)CC2)n1 | 14.5% (inactive) | -0.422 | – | –
O=C(c1ccccc1)N(Cc1ccc(F)cc1)Cc1nc2ccccc2c(=O)[nH]1 | 4.2% (inactive) | -10.1 | – | –
O=C(NCCN1CCOCC1)c1ccc(CS(=O)c2ccccc2Cl)o1 (stereo not drawn) | – | -8.85 | 4.11 µM (active) | –
CCC(C)(C)NC(=O)CN(C(=O)c1snc(C(N)=O)c1N)c1ccc2c(c1)OCCO2 | – | 19.8 | – | inactive
Cc1ccc(NC(=O)CCSCCC(=O)Nc2ccc(C)c(C)c2)cc1C | – | -13.5 | – | inactive
Cc1ccc(/C=C2\SC(=S)N(CCCC(=O)NNC(=O)c3ccccc3O)C2=O)cc1 | -0.747% (inactive) | 17.7 | – | –
CCOC(=O)/C(N=O)=C(\O)C1CCN(C(=O)OCC)CC1 | – | 1.9 | – | inactive
COc1cc(OC)c(C(=O)OCC(=O)NCCC2=CCCCC2)cc1OC | – | -12.4 | – | inactive
CCN(CC)C(=O)CC(c1ccc(F)cc1)c1ccco1 (stereo not drawn) | 2.63% (inactive) | -17.4 | – | –
C=C(C)Cn1c(-c2ccncc2)n[nH]c1=S | 1.47% (inactive) | -24.7 | – | –
Cn1c(=O)c2c(SCC(=O)NCc3ccco3)nc(-c3ccccc3Cl)nc2n(C)c1=O | – | -20.7 | 8.91 µM (active) | –
O=C(Nc1ccc(C(=O)Oc2ccccc2)c(O)c1)c1ccccc1 | -0.0459% (inactive) | -6.44 | – | –
